Source: PubChem
CYP2C19 inh – human CYP2C19 inhibition. inhibition, % at 5 µM. AID 778. CYP2C19 Supersomes, luciferin-H EGE luminescence, 30 min. actives 21% (n = 96,000). P33261;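 active means CYP2C19 inhibition above a set limit at 5 µM in the primary screen, cut at about 50% in these data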;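 further: plate controls were negative control wells for no effect and 2.5 mM tranylcypromine positive control for full effect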
Target sequence (P33261 whole entry, looked up): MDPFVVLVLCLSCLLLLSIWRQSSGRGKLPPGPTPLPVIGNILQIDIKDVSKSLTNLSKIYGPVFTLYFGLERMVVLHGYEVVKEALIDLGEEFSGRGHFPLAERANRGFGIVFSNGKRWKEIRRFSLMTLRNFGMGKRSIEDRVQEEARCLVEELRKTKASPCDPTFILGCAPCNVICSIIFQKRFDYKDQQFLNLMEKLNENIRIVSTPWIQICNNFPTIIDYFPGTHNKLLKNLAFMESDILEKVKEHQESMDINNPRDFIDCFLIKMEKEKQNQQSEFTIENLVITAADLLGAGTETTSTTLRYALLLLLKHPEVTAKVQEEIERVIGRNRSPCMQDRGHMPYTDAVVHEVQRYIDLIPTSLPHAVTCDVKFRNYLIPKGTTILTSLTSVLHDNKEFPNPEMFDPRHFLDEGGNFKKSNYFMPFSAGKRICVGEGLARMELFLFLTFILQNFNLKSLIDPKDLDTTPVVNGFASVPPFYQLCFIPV
CYP2C9 inhib – blocks human cytochrome P450 2C9 | P11712 | CYP2C9 Supersomes, luciferin-H conversion, luminescence | inhibition, % at 5 µM | actives 20% (n = 96,000) | AID 777;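 active means blocking of liver enzyme CYP2C9 beyond about 50% at 5 µM, limit read from the data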
CYP2C9 act – increases human cytochrome P450 2C9 activity; recombinant CYP2C9, luciferin-H conversion, luminescence; active compounds read high; factor 1 = untreated enzyme, 0 = blocked; activation factor at 5 µM; actives 1.4% (n = 96,000);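 active means activation factor of 2 or more for CYP2C9 at a 5 µM dose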;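 further: 0 = sulfaphenazole-blocked wells and 1 = vehicle-only wells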
EphB4 antag – blocks human EphB4 binding to ephrin-B2. P54760. EphB4 LBD / TNYL-RAW-Alexa532 peptide, fluorescence polarization. AID 720. inhibition, % at 7 µM. actives 0.15% (n = 97,000);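 active means inhibition above the screen-wide mean inhibition plus 3 SD, cut at about 15% in these data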;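 further: 0% = DMSO wells and 100% = excess unlabeled TNYL-RAW peptide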
CYP2C19 activ – cytochrome P450 2C19 (human) activation; recombinant CYP2C19, luciferin-H EGE luminescence; active compounds read high; 0 = fully inhibited enzyme, 1 = untreated enzyme; activation factor at 5 µM; AID 1025; P33261; 96,000 tested, under 10 active;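 active means activation factor of at least 2 at 5 µM in the primary screen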;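 further: 0 = wells with 2.5 mM tranylcypromine and 1 = vehicle-only wells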
The depositor's hits bear a star; x = no result given. Compounds with a hit are over-represented: about 27% of the library has one in this group of screens.

SMILES	CYP2C19 inh	CYP2C9 inhib	CYP2C9 act	EphB4 antag	CYP2C19 activ
CCOC(=O)C1CCCN(C(=O)C(C)Oc2ccc(Cl)cc2Cl)C1 (stereo not given)	39.6	51.0*	0.5	-11.8	0.6
COC(=O)/C=C/S(=O)(=O)c1ccc(NC(C)=O)cc1	-1.0	1.0	1	-2.6	1
COC(=O)CCC(NC(=O)c1cc(-c2ccc3c(c2)OCCO3)oc1C)C(=O)OC (stereo not given)	51.8*	40.4	0.6	-7.9	0.5
Cc1cccc(N2CCN(C(=O)c3ccc4nc(-c5ccco5)c(-c5ccco5)nc4c3)CC2C)c1 (stereo not given)	49.4	52.4*	0.5	8.8	0.5
COc1ccc(OC)c(N(CC(=O)O)S(=O)(=O)c2ccc(OC)c(OC)c2)c1	3.2	10.2	0.9	x	1
O=C(CSc1nc(-c2ccccc2)cc(=O)[nH]1)Nc1ccccn1	-13.9	3.8	1	-8.2	1.1
CN(C)C(=O)c1ccc(COc2ccccc2Br)o1	83.0*	26.4	0.7	0.9	0.2
Cn1nc(CC(=O)NC2CCCCC2)c2ccccc2c1=O	x	x	x	2.8	x
Cc1ccc(NC(=O)CN(C)S(=O)(=O)c2cccc3nsnc23)cc1C	34.8	77.7*	0.2	3.9	0.7
Clc1ccccc1-c1nnc2sc(-c3cccs3)nn12	42.2	61.1*	0.4	x	0.6
CCOCCn1c(CCCO)nc2ccccc21	0.2	-6.7	1.1	0.8	1
CCC(c1nnnn1CCOC)N1CCN(c2cccc(C(F)(F)F)c2)CC1 (stereo not given)	69.3*	55.1*	0.4	10.9	0.3
CCOc1ccccc1NS(=O)(=O)c1c(C)noc1C	74.7*	71.0*	0.3	1.9	0.3
Cc1onc(-c2ccccc2)c1C(=O)Oc1cccnc1	51.3*	17.7	0.8	-1.8	0.5
COc1ccc(S(=O)(=O)N(CC(=O)N/N=C/c2cccs2)c2cc(C)cc(C)c2)cc1OC	52.6*	59.8*	0.4	3.1	0.5
N#CCSc1ncnc2sc3c(c12)CCC3	22.0	-47.1	1.5	-3.0	0.8
CC(=O)NCCn1c(SCc2ccccc2C)nc2ccccc2c1=O	78.6*	98.5*	0	0.0	0.2
CCOc1ccc(/C(O)=C2/C(=O)C(=O)N(c3nc(C)c(C)s3)C2c2ccco2)cc1 (stereo not given)	46.1	81.0*	0.2	9.0	0.5
c1ccc2[nH]c(CSc3nc4ccccc4s3)nc2c1	98.3*	52.9*	0.5	3.9	0
Cn1c(=O)oc2cc(S(=O)(=O)NCCN3CCN(c4ccccc4)CC3)ccc21	8.5	-18.1	1.2	0.4	0.9
COc1ccc(CNC(=O)Nc2ccc(C)cc2)cc1	40.2	-15.3	1.2	2.2	0.6
O=C(N1CCOCC1)N1CCN(C(c2ccccc2)c2ccccc2)CC1	21.2	-19.4	1.2	-4.6	0.8
CC(=O)Nc1cccc(NC(=O)c2sc3ncn(CC(=O)N4CCCCC4)c(=O)c3c2C)c1	79.0*	79.5*	0.2	x	0.2
O=C(OCc1nnc(-c2ccccc2)o1)c1ccc2c(c1)OCO2	65.4*	81.2*	0.2	6.2	0.3
CCOC(=O)CSc1nc2cc3c(cc2cc1C#N)OCO3	19.2	38.7	0.6	-9.2	0.8
SMILES	CYP2C19 inh	CYP2C9 inhib	CYP2C9 act	EphB4 antag	CYP2C19 activ
CCCCOc1ccc(C(=O)N/C(=C\c2ccc(OC)cc2)C(=O)OCc2ccco2)cc1	37.5	65.1*	0.3	-4.6	0.6
Cc1c(Cl)cccc1Nc1nc(N)nc(CSc2ncccn2)n1	52.5*	67.3*	0.3	3.6	0.5
COc1ccc(C2=NO[C@@H]3C(=O)N(c4ccc(C)cc4C)C(=O)[C@H]23)cc1OC	-0.9	0.0	1	11.1	1
CS/C(N)=N/N=C/c1ccc([N+](=O)[O-])cc1	17.5	6.2	0.9	7.1	0.8
CCCCC(=O)Nc1ccc(C(=O)Nc2cccnc2)cc1	13.2	16.1	0.8	-3.0	0.9
O=C1CC(Cc2ccc(Cl)cc2)C(=O)N1c1ccccn1 (stereo not given)	43.6	-1.1	1	-5.2	0.6
Cn1c(=O)c2c(nc(SCC(=O)N(C3CCCCC3)C3CCCCC3)n2C)n(C)c1=O	x	x	x	9.3	x
CCn1ncc(C2=NOC(C(=O)Nc3ccc(C)cc3)C2)c1C (stereo not given)	29.4	-22.6	1.2	-0.3	0.7
C=CCn1c(SCC(=O)OCC)nc2cc(C(=O)NCc3ccco3)ccc2c1=O	23.3	53.8*	0.5	-4.0	0.8
COc1ccc(N(CC(=O)NC2CCCCC2)S(=O)(=O)c2cccnc2)cc1	53.2*	64.9*	0.4	-6.8	0.5
COc1ccc(N2CCN(C(CNC(=O)c3ccco3)c3cccnc3)CC2)cc1 (stereo not given)	9.1	18.9	0.8	-2.2	0.9
CSCCC(NS(=O)(=O)c1ccc2c(c1)oc(=O)n2C)C(=O)NC1CCCCC1 (stereo not given)	71.6*	-8.5	1.1	-4.3	0.3
CCN(CC(=O)Nc1ccc(OC)c(OC)c1)S(=O)(=O)c1ccc(C)cc1	10.0	11.5	0.9	2.4	0.9
Clc1ccc(OCc2nc(-c3ccncc3)no2)cc1	95.4*	94.6*	0.1	-2.8	0
COC(=O)COc1ccc(S(=O)(=O)Nc2ccccc2SC)cc1	x	x	x	7.1	x
COC(=O)c1ccccc1NC=C1C(=O)OC2(CCCCC2)OC1=O	4.1	25.1	0.7	x	1
COc1cccc(NC(=O)c2oc3ccccc3c2NC(=O)C(C)(C)C)c1	8.5	80.6*	0.2	-2.6	0.9
Cn1c(=O)oc2cc(S(=O)(=O)N3CCc4ccccc4C3)ccc21	51.5*	8.5	0.9	x	0.5
O=C(CCCNS(=O)(=O)c1cccc2nsnc12)NCCc1ccccc1	49.7	-0.1	1	-7.3	0.5
COc1ccc(N2CSC3=C(C#N)C(c4cccc(OC)c4OC)CC(=O)N3C2)cc1 (stereo not given)	-2.8	6.6	0.9	-1.1	1
O=c1c2c3nc4ccccc4nc3n(/N=C/c3cccs3)c2ncn1-c1ccccc1	-4.3	6.1	0.9	x	1
COc1ccc(-c2cn3c4c(sc3n2)CCCC4)cc1	85.7*	78.3*	0.2	-1.6	0.1
C=C(C)Cn1c(N2CCC(Cc3ccccc3)CC2)nc2c1c(=O)[nH]c(=O)n2C	x	x	x	5.4	x
Cc1ccc(NC(=O)CC2S/C(=N/c3nccs3)N(C)C2=O)cc1C (stereo not given)	85.7*	78.7*	0.2	13.9	0.1
Cc1onc(-c2ccccc2Cl)c1C(=O)NCc1ccco1	50.7*	31.4	0.7	-0.7	0.5
O=[N+]([O-])c1ccc(-c2nnc(CSc3nc(-c4ccccc4)nc4ccc(F)cc34)o2)cc1	x	x	x	-4.3	x
OC1(c2cccc(C(F)(F)F)c2)CCN(c2ccc(-c3ccccc3)nn2)CC1	x	x	x	2.4	x
Cc1cccc(N2CSC3=C(C#N)C(c4ccc(C)o4)CC(=O)N3C2)c1 (stereo not given)	42.5	85.9*	0.1	2.5	0.6
C/C(=N\NC(=O)C1CCCN(S(=O)(=O)c2ccccc2)C1)c1ccncc1 (stereo not given)	48.8	68.6*	0.3	-14.1	0.5
